Experimental data as given in PubChem BioAssay (NCATS).
Inconclusive results are not listed. A call without a number means that no potency is given here. Values without a mark were called inactive. Activity calls are given as the source filed them. Calls come from the whole dose curve; as a rule, active = well fitted inhibition curve with a large enough effect; inconclusive = small, poorly fitted or top-dose-only effect; inactive = no such curve, though single readings can be large or run the other way.

Tested on: Zika virus NS2B-NS3 protease (linked construct)
Assay: Primary screen NINDS Rhodamine qHTS for Zika virus inhibitors (AID 1347160); note: nearly all actives have a fitted effect of over 55% in size
Settings: purified NS2B-NS3 protease, Rhodamine110 substrate fluorescence; series mostly up to 57.1 µM
Text: Avindra Nath, Ph.D., National Institute of Neurological Disorders and Stroke (NINDS), Bethesda, MD
Radhakrishnan Padmanabhan, Ph.D., Georgetown University (GU), Washington D.C.
Zika Virus causes congenital defects, including microcephaly and is associated with Guillain-Barre syndrome, eningoencephalitis and myelitis in infected adult. […] Using a target-based approach, we hope to establish a screening paradigm to uncover novel, cell-active NS2B-NS3 protease (Zika Virus) specific inhibitors from NCATS' collection of small molecules using qHTS.
Four assay panel was created to identify potential Zika Virus inhibitors. Namely, (1) GU unlinked NS2B-NS3 AMC tagged protease qHTS, (2) GU unlinked NS2B-NS3 Rhodamine tagged protease qHTS, (3) NINDS linked NS2B-NS3 AMC tagged protease qHTS, (4) NINDS linked NS2B-NS3 Rhodamine tagged protease qHTS. Active compounds were re-acquired and re-screened to confirm inhibition. Inhibitors were further screened against various confirmatory and counterscreens in dose response format.
Early Translation Branch (ETB)
National Center for Advancing Translational Sciences (NCATS), Rockville, MD
National Institute of Health (NIH), Bethesda, Maryland
For the linked assay, Nath lab (NINDS) provided the purified linked NS2B-NS3 protease which is consists of hydrophilic domain of NS2B linked to the NS3 protease domain by a flexible (-[…]-) linker. Control compound aprotinin is obtained from Thermo Scientific (#78432; Waltham, Massachusetts). Rhodamine110 substrate ([N-Cbz]-Nle-Lys-Arg-Arg-Rhod110-Arg-Arg-Lys-Nle-[N-Cbz]) was purchased from either Genscript or Bachem.
1536-well Protease (Rhodamine110 Substrate) Assay:
Briefly, 3 microL of enzyme (25 nM final concentration), in assay buffer (10 mM Tris-HCl pH 8.0 with 0.01% Tween 20) were dispensed into a 1,536-well solid-bottom black plate (Greiner Bio One, Monroe, NC). Twenty-three nL of compounds (final concentration range 7.28 nM to 114 microM) or control Aprotinin (final concentration range 3.47 nM to 114 microM) were transferred via Wako Pin-tool (Wako Automation, Richmond, VA). Samples were incubated (room temperature, protected from light) for 15 minutes followed by a 1 microL Rhodamine110 substrate addition (1.5 microM final concentration). Plates were then immediately read on a ViewLux High-throughput CCD imager (PerkinElmer, Waltham, MA) equipped with FITC fluorescence optics (480(20) nm excitation, 540(25) nm emission), then incubated (room temperature, protected from light) for 15 minutes (~15% conversion). The change in fluorescence intensity over the 15-minute reaction period was normalized against no-inhibitor and no-enzyme controls and the resulting percent inhibition data were fitted to a 4-parameter Hill equation. Aprotinin was used as intraplate control.
Potency is the fitted concentration of half-maximal effect.

Structure (SMILES) | Potency | activity change, negative = inhibition | outcome
Cc1nc2c([nH]1)CCN(C(=O)c1ccc(NC(=O)c3ccccc3-c3ccccc3)cc1)c1ccccc1-2 | inactive |  | 
CCCCn1c(=O)n(Cc2ccccc2F)c(=O)c2[nH]c(Cc3ccc(NC(C)=O)cc3)nc21 | inactive |  | 
NS(=O)(=O)c1ccc(Nc2nc(OCC3CCCCC3)c3[nH]cnc3n2)cc1 | inactive |  | 
COc1cc2ncnc(Nc3cc(Br)c(O)c(Br)c3)c2cc1OC | inactive |  | 
CC1=C(C(=O)Nc2cc3cn[nH]c3cc2F)C(c2ccc(C(F)(F)F)cc2)CC(=O)N1 (stereo not given) | inactive |  | 
COC(=O)N1CCN(Cc2cccc(NC(=O)Nc3ccc(C)nc3)c2F)CC1 | inactive |  | 
NS(=O)(=O)c1cc(Cl)c(Cl)c(S(N)(=O)=O)c1 | inactive |  | 
Nc1ccc(-c2ccc3ncc4ccc(=O)n(-c5cccc(C(F)(F)F)c5)c4c3c2)cn1 | inactive |  | 
COc1nccc(-c2c(-c3ccc(F)cc3)ncn2C2CCC(O)CC2)n1 (stereo not given) | inactive |  | 
Cc1cnc(CNC(=O)c2c(=O)c3ccc(N4CCCN(C)CC4)nc3n3c2sc2ccccc23)cn1 |  | 6.93% [at 10.7 µM] | 
CC(=O)Nc1cccc(-n2c(=O)n(C3CC3)c(=O)c3c(Nc4ccc(I)cc4F)n(C)c(=O)c(C)c32)c1 | inactive |  | 
COc1ccc(CCC(=O)Nc2nc3ccc(Cl)cc3s2)cc1OC | inactive |  | 
CC1(COc2ccc3c(c2)ncn3-c2ccc3cccc(N4CCC(N)CC4)c3n2)COC1 | inactive |  | 
CCN(CCO)CCCOc1ccc2c(Nc3cc(CC(=O)Nc4cccc(F)c4)[nH]n3)ncnc2c1 | inactive |  | 
COc1nc(C)cnc1NS(=O)(=O)c1cccnc1-c1ccc(-c2nnco2)cc1 | inactive |  | 
CN(C)CCOc1cc(-c2cn[nH]c2)ccc1NC(=O)C1COc2ccccc2O1 (stereo not given) | inactive |  | 
N#Cc1ccc(Oc2ccc3c(c2)COB3O)cc1 | inactive |  | 
CCNC(=O)c1noc(-c2cc(C(C)C)c(O)cc2O)c1-c1ccc(CN2CCOCC2)cc1 | inactive |  | 
c1ccc(-c2oc3ncnc(NC[C@@H]4CCCO4)c3c2-c2ccccc2)cc1 | inactive |  | 
CNC1CCC(N(Cc2cccc(-c3ccncc3)c2)C(=O)c2sc3ccccc3c2Cl)CC1 (stereo not given) | inactive |  | 

Structure (SMILES) | Potency | activity change, negative = inhibition | outcome
C[C@@H]1CCO[C@H]2Cn3cc(C(=O)NCc4ccc(F)cc4F)c(=O)c(O)c3C(=O)N12 | inactive |  | 
CC(C)CNc1ccnc(NCc2csc(-c3ccccc3)n2)n1 | inactive |  | 
O=c1[nH]nc(OCCCc2ccc(Cl)cc2)c(NCc2cccnc2)c1Br | inactive |  | 
CC(C)(O)CC(=O)NCCn1ccc2ncnc(Nc3ccc(Oc4cccc(C(F)(F)F)c4)c(Cl)c3)c21 | inactive |  | 
NC1(C(=O)N[C@@H](CCO)c2ccc(Cl)cc2)CCN(c2ncnc3[nH]ccc23)CC1 | inactive |  | 
C[C@@]1(C(=O)Nc2ccc(F)nc2)CCCN1c1nc(Nc2cc(C3CC3)[nH]n2)c2cccn2n1 | inactive |  | 
CC[C@H](CC#N)OC(=O)N[C@@H](C)c1cccc(NC(=O)Nc2ccc(-c3cnco3)c(OC)c2)c1 | inactive |  | 
CN[C@@H](C)[C@H]1[C@H](O)C[C@@]2(C)[C@@H]3CC[C@H]4C(C)(C)[C@@H](NC)CC[C@@]45C[C@@]35CC[C@]12C |  |  | inactive [at 10.7 µM]
CNC(=O)c1c(-c2ccc(F)cc2)oc2cc(N(CCO)S(C)(=O)=O)c(C3CC3)cc12 | inactive |  | 
CN1c2ccccc2C(=O)N2CCc3c([nH]c4ccccc34)C21 (stereo not given) | inactive |  | 
Cc1csc(-c2nnc(Nc3ccc(Oc4ncccc4-c4ccnc(N)n4)cc3)c3ccccc23)c1 | inactive |  | 
CN1C(=O)C(Cc2c[nH]c3ccccc23)NC1=S (stereo not given) | inactive |  | 
CN(C)c1nc(Cc2ccc(NC(=O)c3ccc(C(F)(F)F)cc3)cc2)nc(N(C)C)c1CC(=O)O | inactive |  | 
O=C1C(c2c(O)[nH]c3ccccc23)=Nc2ccccc21 | inactive |  | 
CCn1c(-c2nonc2N)nc2cncc(CNC3CCNCC3)c21 | inactive |  | 
COc1nccc(-c2c(-c3ccc(F)cc3)ncn2C2CCNCC2)n1 | inactive |  | 
NC(=O)c1noc([C@H](CCCC2CCCCC2)CC(=O)NO)n1 | inactive |  | 
Cc1ccccc1-n1c(Cn2nc(-c3cccc(O)c3)c3c(N)ncnc32)nc2cccc(C)c2c1=O | inactive |  | 
COc1cc(Nc2nc3ccccc3nc2NS(=O)(=O)c2ccc(NC(=O)c3ccc(C)c(OC)c3)cc2)cc(OC)c1 | 3.16 µM (active) |  | 
CCN1C[C@H](C)n2c(c(O)c3c(=O)n(Cc4ccc(F)c(Cl)c4)nc(C(=O)NC)c32)C1=O | inactive |  | 
